Measured values as given in article PMC5540273 (PLoS ONE, 2017).

What was measured:
Conditions in all cases: concentration: 1 μM, replicates: in singlicate; n = 1
[1] = system: MAP3K4
[2] = system: MAP4K2
[3] = system: MAP4K3
[4] = system: MAP4K4
[5] = system: MAP4K5
[6] = system: MAPKAPK2
[7] = system: MAPKAPK5
[8] = system: MARK1
[9] = system: MARK2
[10] = system: MARK3
[11] = system: MARK4
[12] = system: MAST1
[13] = system: T1, MEK1
T1 construct: gene MAP2K1

[14] = system: T2, MEK2
T2 construct: gene MAP2K2

[15] = system: T3, MEK3
T3 construct: gene MAP2K3

[16] = system: T4, MEK4
T4 construct: gene MAP2K4

[17] = system: T5, MEK5
T5 construct: gene MAP2K5

[18] = system: T6, MEK6
T6 construct: gene MAP2K6

[19] = system: MELK
[20] = system: MERTK
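Also: KINOMEscan kinase panel screen.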

SMILES | %Inh [1] [%] | %Inh [2] [%] | %Inh [3] [%] | %Inh [4] [%] | %Inh [5] [%] | %Inh [6] [%] | %Inh [7] [%] | %Inh [8] [%] | %Inh [9] [%] | %Inh [10] [%] | %Inh [11] [%] | %Inh [12] [%] | %Inh [13] [%] | %Inh [14] [%] | %Inh [15] [%] | %Inh [16] [%] | %Inh [17] [%] | %Inh [18] [%] | %Inh [19] [%] | %Inh [20] [%]
O=C(Nc1n[nH]c2cc(-c3ccccc3F)ccc12)C1CC1 [SB-733371] | 29 | 16 | 0 | 43 | 18 | 0 | 10 | 0 | 29 | 0 | 0 | 52 | 0 | 14 | 16 | 0 | 48 | 0 | 0 | 0
CCn1c(-c2ccoc2)nc2cnccc21 [SB-733887] | 0 | 0 | 0 | 11 | 5 | 16 | 0 | 0 | 0 | 3 | 0 | 9 | 18 | 0 | 5 | 14 | 38 | 0 | 22 | 5
Cc1c(Cn2c(C)nn3c(=O)cc(N4CCO[C@H](C)C4)nc23)cccc1C(F)(F)F [GSK2373690] | 43 | 0 | 0 | 3 | 0 | 23 | 0 | 0 | 0 | 0 | 0 | 0 | 0 | 0 | 0 | 12 | 1 | 0 | 0 | 14
CC(C)(C)c1ccc(C(=O)Nc2cn3cc(-c4ccccc4)ccc3n2)cc1 | 7 | 0 | 33 | 5 | 0 | 12 | 0 | 0 | 19 | 0 | 0 | 0 | 0 | 45 | 25 | 0 | 75 | 0 | 0 | 0
COc1cc2nccc(Nc3ccc(OCc4ccc(NC(C)=O)cc4)cc3)c2cc1OC.Cl [GW440135] | 37 | 1 | 0 | 0 | 0 | 28 | 0 | 0 | 0 | 0 | 8 | 0 | 19 | 0 | 14 | 2 | 99.6 | 0 | 0 | 40
COc1cc2ncn(-c3cc(OCc4ccc(S(C)(=O)=O)cc4)c(C(N)=O)s3)c2cc1OC [GW869979] | 0 | 26 | 0 | 0 | 0 | 0 | 31 | 0 | 10 | 0 | 0 | 5 | 30 | 25 | 28 | 6 | 81 | 0 | 8 | 0
CCc1nc(-c2cccc(C)c2)c(-c2ccncc2)s1 | 0 | 0 | 0 | 17 | 0 | 0 | 0 | 0 | 11 | 0 | 0 | 0 | 2 | 48 | 23 | 0 | 34 | 0 | 0 | 0
O=C(NCc1cccs1)c1cc(C(=O)c2c(Cl)cccc2Cl)c[nH]1 [GW823670] | 0 | 0 | 0 | 0 | 3 | 0 | 0 | 0 | 0 | 50 | 0 | 0 | 4 | 25 | 1 | 0 | 7 | 5 | 26 | 0
COc1cc2ncn(-c3cc(OCc4ccncc4Br)c(C(N)=O)s3)c2cc1OC [GW854278] | 17 | 11 | 0 | 0 | 20 | 0 | 0 | 8 | 37 | 0 | 39 | 3 | 0 | 13 | 0 | 16 | 98.8 | 0 | 17 | 11
CCS(=O)c1ccc(-c2coc3ccc(-c4nnc(C)o4)cc23)cc1 (centres unmarked) | 0 | 0 | 0 | 5 | 4 | 0 | 7 | 4 | 8 | 17 | 0 | 53 | 0 | 8 | 6 | 23 | 22 | 0 | 0 | 0
